# PINK1 modulator = PINK1 expression modulation; PINK1 immunofluorescence, high-content cytometry, 24 h; Potency, µM (top dose mostly 76.6 µM), without a hit: at the top dose activation (PINK1 increase), actives largely listed as activators; 410,000 compounds, 0.2% hits; AID 624263; active = well fitted activation curve with a large enough effect; inconclusive = small, poorly fitted or top-dose-only effect; cell line not stated here; note: potency is the fitted concentration of half-maximal effect; % of control where 0% means no effect; nearly all actives have a fitted effect of over 65% in size
#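 Measures PINK1 amount and localization on or inside mitochondria by immunofluorescence. Stable cells get compounds at 5 concentrations for 24 hours before fixation and staining; CCCP controls included.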
# MCF10A rerep = induces DNA re-replication in MCF 10a normal breast cells | Potency, µM (titrated, usually from 46.1 µM), without a hit: at the top dose activity, positive = re-replication, hits mostly activators | MCF 10A DNA re-replication, Hoechst nuclear intensity, 48 h | 350,000 compounds, 2.9% hits; note: potency is the fitted concentration of half-maximal effect; % of control where 0% means no effect; nearly all actives have a fitted effect of over 50% in size
# SW480 rerep = inducers of DNA re-replication in SW480 colon cancer cells | SW480 DNA re-replication, Hoechst DNA content imaging, 48 h | Potency, µM (highest dose often 46.1 µM), without a hit: at the highest dose re-replication activation, most hits filed as activators | 340,000 compounds, 1.8% hits; note: potency is the fitted concentration of half-maximal effect; % of control where 0% means no effect; nearly all actives have a fitted effect of over 55% in size
#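 Quantitative HTS format with DMSO vehicle controls; 48 hr drug incubation at 37 C, then 40 min Hoechst staining and scanning imager measurement at 405 nm excitation.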
# ATXN2 expr inh = reduces ATXN2 reporter expression in HEK-293 cells | Potency, µM (top dose mostly 57 µM), for the others: top-dose activity change, negative = inhibition, actives largely listed as inhibitors | 360,000 compounds, 0.72% hits | HEK-293 ATXN2-luciferase reporter, luminescence, 24 h | AID 1745845; note: potency is the fitted concentration of half-maximal effect; % is set by controls: 0 for no effect and ±100 for the full control effect; nearly all actives have a fitted effect of over 55% in size
#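 ATXN2-luciferase reporter cells (luciferase flanked by upstream and downstream ATXN2 gene portions) were treated 24 h at 37 °C with compounds at up to 57 uM. SteadyGlo luminescence gave expression; GF-AFC fluorescence gave viability.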
# IL-1B inflam inh = inflammasome signaling inhibition, IL-1 beta readout | THP-1 LPS/ATP IL-1B secretion, AlphaLISA, 16 h; stronger effect = lower value | activity change, % at 57.5 µM | 360,000 compounds, 4.7% hits; in the data active = activity change below about -50%; inconclusive = mostly about -30% to -49%; note: % is set by controls: 0 for no effect and ±100 for the full control effect
#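 THP-1 cells pretreated 1 hr with compounds (up to 57.5 uM final), then stimulated with LPS (250 ng/mL final) plus ATP (1.25 mM final); secreted IL-1B measured by AlphaLISA after 16 hr, decreased signal indicating inhibition.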
# ATXN viability = reduces viability in counter-screen for ATXN expression inhibitors; 400,000 compounds, 0.49% hits; S2 cells (HEK-293 line with an ATXN2-luciferase reporter) viability, CellTiter-Fluor protease fluorescence, 24 h; Potency, µM (highest dose often 56.7 µM), actives largely listed as cytotoxic; note: potency is the fitted concentration of half-maximal effect; nearly all actives have a fitted effect of over 40% in size
# * = called active by the depositor; i = inactive; ? = inconclusive; nt = no result given; [ ] = another dose, or the depositor's remark. In the library only some 7.1% were active in any assay of this set; here they are far more common. Unless noted, calls come from the whole dose curve; as a rule, active = well fitted curve in the direction sought with a large enough effect; inconclusive = small, poorly fitted or top-dose-only effect, or another doubt; inactive = no such curve, though single readings can be large; an effect the other way counts as inactive or inconclusive.
SMILES,PINK1 modulator,MCF10A rerep,SW480 rerep,ATXN2 expr inh,IL-1B inflam inh,ATXN viability
CC(C)c1c(C(=O)NCC(C)(C)N2CCOCC2)cnn1-c1nccc(-c2cccs2)n1,-1%,nt,nt,nt,nt,?
CCN1CCN(S(=O)(=O)c2ccc(Cl)c(C(=O)NCCc3ccccc3)c2)CC1,-1%,5%,15µM*,44%,-14,i
Cc1cn2c(=O)cc(COc3ccc(NC(=O)c4ccc(C(C)(C)C)cc4)cc3)nc2s1,7%,nt,nt,-17%,nt,?
Cc1cccc(NC(=O)CCS(=O)(=O)c2cc(Br)cc3c2N(C(=O)C2CC2)CC3)c1,2%,nt,nt,2%,nt,i
O=C(c1ccc([N+](=O)[O-])cc1Cl)N1CCN(c2ccccn2)CC1,-1%,-2%,?,nt,30,i
Cc1ccc(-c2cc(C(=O)NCc3ccco3)c3ccccc3n2)o1,1%,-2%,4%,31%,9,i
CSc1ccccc1CNc1nc(NCC2CC2)nc2ccsc12,?,nt,nt,?,-106*,14µM*
Cc1ccc(Nc2ccc([N+](=O)[O-])cn2)cc1Cl,2%,12%,-4%,29%,?,i
O=C(Nc1sc2c(c1C(=O)NCc1cccnc1)CCCC2)c1ccco1,5%[38.3 µM],?,-8%,-2%,-68*,i
CCOC(=O)N1CCN(C2=Nc3cccc4cccc2c34)CC1,nt,?,27%,-26%,nt,i
CC(C)(C)c1cc(NCCCn2ccnc2)n2ncc(-c3ccccc3)c2n1,-1%,?,?,70%,-97*,i
COc1cccc(CNc2ncc(-c3ccc(Br)cc3)n2C)c1,2%,nt,nt,nt,nt,nt
CC(C)(C)c1cc(NCc2ccccn2)n2ncc(-c3ccc(Cl)cc3)c2n1,16%,11%,-6%,nt,-24,i
O=C(Nc1ccccn1)c1ccc([N+](=O)[O-])o1,2%,9.2µM*,?,nt,-92*,i
Cc1ccc2sc(-c3ccc(NC(=O)c4cc(-n5cnnc5)ccc4Cl)cc3)nc2c1,?,2.6µM*,15µM*,10%,-16,i
CCCCOc1ccc(S(=O)(=O)NNC(=O)C2Cc3c(ccc4ccccc34)O2)cc1 (centres undefined),-6%,21µM*,?,3%,-2,i
CC1(C(=O)N2CCC(CO)(Cc3cccc(C(F)(F)F)c3)CC2)CC1,7%,2%,-2%,-23%,9,i
O=C(NNS(=O)(=O)c1ccccc1[N+](=O)[O-])c1ccccc1[N+](=O)[O-],3%,-14%,0.52µM*,-5%,16,i
COc1ccc(F)cc1-c1cc(NC=O)c2ncc(-c3cccc(C(F)(F)F)c3)n2c1,2%,nt,nt,-34%,3,?
c1cnc2ncc3sccc3c2c1,1%,-7%,16µM*,-13%,12,?
CCCCNc1c(-c2cccc(SC3CCCCC3)c2)nc2ccc(Cl)cn12,9%,26µM*,-4%,-5%,-9,i
CCN(c1ccccc1)S(=O)(=O)c1ccc(Cl)c(NC(=O)CNCc2ccccc2OC)c1,-1%,16µM*,?,-12%,-14,i
CC(C)(C)OC(=O)N1CCC(c2c(C(=O)NCc3cccs3)cnn2-c2cccc(F)c2)CC1,1%,nt,nt,nt,nt,nt
CCCN1Cc2cccc(C(=O)Nc3cccc(C(=O)OCC)c3)c2C1=O,2%,nt,nt,2%,nt,i
CSc1ccccc1NC(=O)CN(C)C(=O)C1CCN(C(=O)Nc2ccccc2)CC1,1%,15%,2.3µM*,-8%,-5,i
SMILES,PINK1 modulator,MCF10A rerep,SW480 rerep,ATXN2 expr inh,IL-1B inflam inh,ATXN viability
O=C(c1cc(-c2ccncc2)nc2ccc(Cl)cc12)N1CCN(Cc2ccc3c(c2)OCO3)CC1,-2%,-2%,?,-21%,-83*,i
C[C@@H]1C[C@H](Nc2ccccc2)c2ccccc2N1C(=O)c1cccnc1,8%,13µM*,?,-23%,-3,i
Cc1ccc(C)c(Nc2nn3c(=O)c4ccc(C(=O)NCc5cccs5)cc4nc3s2)c1,1%,nt,nt,nt,nt,nt
CN(CC(=O)Nc1cccc(F)c1)C(=O)C1CCC(C(=O)N(C)CC(=O)Nc2cccc(F)c2)CC1 (centres undefined),1%,?,-12%,-6%,3,i
CCOC(=O)C1(CCOc2ccccc2)CCN(Cc2ccc(COC)o2)CC1,-2%,13%,-4%,0%,-57*,i
O=[N+]([O-])c1ccc(Nc2cccc(F)c2)nc1,0%,0.73µM*,-2%,-23%,-24,i
C=CCNc1ncnc2c1[nH]c1ccc(C)cc12,-4%[38.3 µM],?,14%,0%,-101*,i
O=C1CCC/C1=c1\s/c(=C/c2cccnc2)c(=O)n1-c1ccccc1,1%,3%,-11%,2%,-73*,?
Cc1ccc(-c2nc(NCc3ccco3)c3ccccc3n2)cc1,12%,?,-42%,nt,5,i
CN(C)N1C(N)=C(C#N)C(c2cccc3ccccc23)C2=C1CC(c1ccccc1)CC2=O (centres undefined),?,15µM*,?,?,-20,i
COc1cccc(Cl)c1NC(=O)N1CCN(c2ccnc3cc(Cl)ccc23)CC1,0%,-1%,-25%,nt,-1,?
OC1(c2ccc(Cl)cc2)CCN(Cc2cn[nH]c2-c2ccccc2)CC1,1%,2%,-3%,-36%,-53*,i
COc1ccccc1NC(=O)Nc1nc(C(N)Cc2ccccc2)cs1 (centres undefined),-1%,nt,nt,?,?,?
CCc1ccc(Nc2ncc3c(n2)CC(c2ccc(OC)cc2)CC3=O)cc1 (centres undefined),9%[38.3 µM],18µM*,21µM*,-12%,15,i
CCOc1cc(C2C(C(=O)OC)=C(C)NC3=C2C(=O)c2ccccc23)c(Br)cc1O (centres undefined),0%,nt,nt,-39%,nt,?
COc1cccc(NC(=O)c2cc(Cl)nnc2Cl)c1,-2%,?,?,-60%,-92*,?
O=Cc1c(Cl)nc2ccccn2c1=O,9%,26µM*,?,18%,-99*,i
CN(CC(=O)Nc1ccc(OC(F)(F)F)cc1)C(=O)Cc1c(Cl)cccc1Cl,2%,11%,-15%,-12%,-55*,i
CCOc1ccc(CN(C)C(=O)CNC(=O)c2ccccc2)cc1,0%,7%,-2%,1%,11,i
O=C(Nc1ccccc1)NC1CCCc2ccccc21 (centres undefined),2%,-2%,1.2µM*,nt,-12,i

# High-throughput results: PubChem, National Center for Advancing Translational Sciences (NCATS)
